# According to PubChem BioAssay (EPA / NIEHS):
# Values joined by “and” are separate entries in the source; they are usually repeats but may differ in a detail not shown here. Equal values may be shown once. Some compounds were tested as several samples or in several runs, with calls that do not always agree. Active and inactive are the calls of the source. The calls were made as follows: active = hit-call score of the fitted dose curve at least 0.9, where 1 is the maximum; inactive = score below 0.9.
# Test: ATG_RORE_CIS: Attagene CIS-FACTORIAL HepG2 Assay for human RAR-related Orphan Receptor Element (RORE) (AID 2282959)
# Conditions: HepG2 Attagene cis-factorial RORE reporter, mRNA; actives raise or lower the signal
# Method: ATG_CIS is a cell-based, multiplexed-readout assay that uses HepG2, a human liver cell line, with measurements taken at 24 hours after chemical dosing in a 24-well plate.ATG_RORE_CIS is one of 52 assay component(s) measured or calculated from the ATG_CIS assay. It is designed to make measurements of mRNA induction, a form of inducible reporter, as detected with fluorescence intensity signals by Reverse transcription polymerase chain reaction (RT-PCR) and Capillary electrophoresis technology.Data from the assay component ATG_RORE_CIS was analyzed into 1 assay endpoint. This assay endpoint, ATG_RORE_CIS, was analyzed with bidirectional fitting relative to DMSO as the negative control and baseline of activity. Using a type of inducible reporter, measures of mRNA for gain or loss-of-signal activity can be used to understand the reporter gene at the transcription factor-level as they relate to the gene RORA and RORB and RORC. Furthermore, this assay endpoint can be referred to as a primary readout, because this assay has produced multiple assay endpoints where this one serves a reporter gene function. To generalize the intended target to other relatable targets, this assay endpoint is annotated to the nuclear receptor intended target family, where the subfamily is orphan.
# Human liver HepG2 cells are transiently transfected with multiple reporter transcription units (MRTUs) in 6-well plates using FuGene 6 reagent (Roche; 3 ml FuGene/1 mg DNA). The MRTU constructs are regulated by a cis-regulating element (promoter). […] A major difference between the CIS and TRANS system is that in CIS activities of endogenous TFs are measured, whereas the TRANS assay evaluates changes in activities of exogenous, chimeric NR-Gal4 proteins. […] At the end of 24 hour incubation, total RNA was isolated using TriZol reagent (Invitrogen). The isolated RNA is then reverse-transcribed using oligo(dT) primer and Mo-MLV reverse transcriptase (Invitrogen) with DNAse I (Ambion) treatment for 30 min. The one-tenth of the produced cDNA was amplified by PCR using Taq DNA polymerase (Invitrogen) and two reporter sequence-specific primers. The PCR products were fluorescently labeled by primer extension with 6-arboxyfluorescein (6-FAM) 5'-labeled reporter sequence-specific primer (2 min at 95 C, 20 s at 68 C and 10 min at 72 C) and these products were digested with 5U of HpaI (New England Biolabs) for 2h at 37 C. The fragments were purified using Qiaquick PCR columns (Qiagen), analyzed on an ABI 3130xL genetic analyzer (Applied Biosystems) with peak positions identified by using a set of X-rhodamine (ROX)-labeled MapMarker1000 molecular weight standards (BioVentures). The raw capillary electrophoresis data was processed using Attagraph software (Attagene).
Structure (SMILES),outcome,AC50
CC(C)(O)CCc1ccccc1,inactive,–
CCCCCCCCCCCCCCCCCC(=O)OCCCCCCCCCCCCCC(C)C,inactive,–
C#C[C@]1(O)CC[C@H]2[C@@H]3CCc4cc(O)ccc4[C@H]3CC[C@@]21C,inactive,67.3 µM (active) and 60.7 µM (active) and 26.4 µM (active)
CC(=N[Si](C)(C)C)O[Si](C)(C)C,inactive,–
CCCCOCCOC(=O)c1ccccc1C(=O)OCCOCCCC,inactive,–
CC(=O)OCC=C(C)CCC=C(C)CCC=C(C)C,–,164 µM (active)
OCCCO,inactive,–
CCOC(=O)CC1(C)OCC(C)O1 (stereo not given),inactive,–
CC(=O)OC/C=C(C)/C=C/C=C(C)/C=C/C1=C(C)CCCC1(C)C,inactive,–
CCOC(=O)C(=O)OCC,inactive,–
CCCCC(CC)COCCO (stereo not given),inactive,–
CCCCC1CCCCC(=O)O1 (stereo not given),inactive,–
N=C1N=C(N)c2ccccc21,inactive,–
CC(=O)Nc1cc(S(=O)(=O)O)cc2cc(S(=O)(=O)O)c(N=Nc3ccccc3)c(O)c12,inactive,–
CC(=O)CC(=O)N(C)C,inactive,–
CC(C)CCCC(C)(C)O,inactive,–
C=C(C)C(=O)OCCC(C)OC(=O)C(=C)C (stereo not given),inactive,–
N#CCCNCCC#N,inactive,–
CCCc1ccc(N)cc1,inactive,–
CCCCOCCOCCO,inactive,–

Structure (SMILES),outcome,AC50
CC1(C)CC(N)CC(C)(CN)C1 (stereo not given),inactive,–
COc1ccc(N)c(C)c1,inactive,–
N#CCCCC(C#N)CCC#N (stereo not given),inactive,–
CC(=O)c1ccc2ccccc2c1,inactive,–
c1coc(CNc2ncnc3nc[nH]c23)c1,inactive,–
CCC=C(C)C=O,inactive,–
CC(=O)c1ccc(O)cc1,inactive,–
CCn1cc(C(=O)O)c(=O)c2ccc(C)nc21,inactive,–
Cc1ccccc1S,inactive,–
CCc1cccc(O)c1,inactive,–
CCC(C)(CCCC(C)C)OC(C)=O (stereo not given),inactive,–
CC(=O)C1C(=O)C=C(C)OC1=O (stereo not given),inactive,–
C=CCOC(=O)/C=C\C(=O)OCC=C,–,11.3 µM (active)
C=CCOCC(O)CO (stereo not given),inactive,–
CCCCCC1CCC(=O)O1 (stereo not given),inactive,–
COC(=O)c1cccc(C(=O)OC)c1,inactive,–
[Cl][Dy]([Cl])[Cl],inactive,–
CC(CO)c1ccccc1 (stereo not given),inactive,–
O=C(O)C1=NN(c2ccc(S(=O)(=O)O)cc2)C(=O)C1,inactive,–
